# Assay results taken from the supplement of paper PMC8728848.
# This excerpt belongs to a sample that is enriched for the strongest signals.
# B1: Erv46-EDTA (Saccharomyces cerevisiae), P39727 (protein)
# chain: MKFLVNVALVFMVVYISYIYAAAPEHHHHHHDYDIPTTENLYFQGAMDSVVTRPQLVVDRDRHAKLELNMDVTFPSMPCDLVNLDIMDDSGEMQLDILDAGFTMSRLNSEGRPVGDATELHVGGNGDGTAPVNNDPNYCGPCYGAKDQSQNENLAQEEKVCCQDCDAVRSAYLEAGWAFFDGKNIEQCEREGYVSKINEHLNEGCRIKGSAQINRIQGNLHFAPGKPYQNAYGHFHDTSLYDKTSNLNFNHIINHLSFGKPIQSHSKLLGNDKRHGGAVVATSPLDGRQVFPDRNTHFHQFSYFAKIVPTRYEYLDNVVIETAQFSATFHSRPLAGGRDKDHPNTLHVRGGIPGMFVFFEMSPLKVINKEQ
# Tests used:
# Test in all cases: glycan array binding signal (z-score within array); higher = stronger binding
# Details in all cases: glycan notation: IUPAC condensed, linker removed
# [1] = target: Fuc(a1-2)Gal(b1-3)[Fuc(a1-4)]GlcNAc(b1-2)Man(a1-3)[Fuc(a1-2)Gal(b1-3)[Fuc(a1-4)]GlcNAc(b1-2)Man(a1-3)]Man(b1-4)GlcNAc(b1-4)GlcNAc
# In short: (§1)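 Negative Z-scores can be read as non-binding. The Z-score is calculated within each array and then averaged across arrays of one protein sequence at different concentrations or buffers and across linkers. Arrays, 3228 in all, were curated from the Consortium for Functional Glycomics database and kept only where the protein sequence was available.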
# [2] = target: Fuc(a1-2)Gal(b1-4)Fuc(a1-3)]GlcNAc(b1-2)Man(a1-3)[Fuc(a1-2)Gal(b1-4)[Fuc(a1-3)]GlcNAc(b1-2)Man(a1-6)]Man(b1-4)GlcNAc(b1-4)GlcNAc
# In short: as §1
# Fuc(a1-2)Gal(b1-4)GlcNAc = target: Fuc(a1-2)Gal(b1-4)GlcNAc
# In short: as §1
# [3] = target: Fuc(a1-2)Gal(b1-4)[Fuc(a1-3)]GlcNAc(b1-2)[Fuc(a1-2)Gal(b1-4)[Fuc(a1-3)]GlcNAc(b1-4)]Man(a1-3)[Fuc(a1-2)Gal(b1-4)[Fuc(a1-3)]GlcNAc(b1-2)Man(a1-6)]Man(b1-4)GlcNAc(b1-4)GlcNAc
# In short: as §1
# [4] = target: Fuc(a1-2)Gal(b1-4)[Fuc(a1-3)]GlcNAc(b1-3)Gal(b1-4)[Fuc(a1-3)]GlcNAc(b1-3)Gal(b1-4)[Fuc(a1-3)]GlcNAc
# In short: as §1
# [5] = target: Fuc(a1-2)Gal6S(b1-4)Glc6S
# In short: as §1
# [6] = target: Fuc(a1-2)[GalNAc(a1-3)]Gal
# In short: as §1
# [7] = target: Fuc(a1-2)[GalNAc(a1-3)]Gal(b1-3)GalNAc(a1-3)[Fuc(a1-2)]Gal(b1-4)GlcNAc
# In short: as §1
# [8] = target: Gal(a1-3)Gal(b1-4)GlcNAc(b1-2)Man
# In short: as §1
# [9] = target: Gal(a1-3)Gal(b1-4)[Fuc(a1-3)]GlcNAc(b1-2)Man(a1-3)[Gal(a1-3)Gal(b1-4)[Fuc(a1-3)]GlcNAc(b1-2)Man(a1-6)]Man(b1-4)GlcNAc(b1-4)GlcNAc
# In short: as §1
# Gal(a1-4)Gal(b1-4)Glc = target: Gal(a1-4)Gal(b1-4)Glc
# In short: as §1
# [10] = target: Gal(b1-3)GlcNAc(a1-6)Gal(b1-4)GlcNAc
# In short: as §1
# [11] = target: Gal(b1-3)GlcNAc(b1-3)Gal(b1-4)GlcNAc(b1-2)Man(a1-3)[Gal(b1-3)GlcNAc(b1-3)Gal(b1-4)GlcNAc(b1-2)Man(a1-6)]Man(b1-4)GlcNAc(b1-4)GlcNAc
# In short: as §1
# [12] = target: Gal(b1-4)GlcNAc(b1-2)Man(a1-6)[Man(a1-3)]Man(b1-4)GlcNAc(b1-4)GlcNAc
# In short: as §1
# [13] = target: Gal(b1-4)GlcNAc(b1-3)Gal(b1-4)GlcNAc(b1-2)Man(a1-3)[Gal(b1-4)GlcNAc(b1-3)Gal(b1-4)GlcNAc(b1-2)Man(a1-6)]Man(b1-4)GlcNAc(b1-4)GlcNAc
# In short: as §1
# [14] = target: Gal(b1-4)GlcNAc(b1-3)Gal(b1-4)GlcNAc(b1-2)[Gal(b1-4)GlcNAc(b1-3)Gal(b1-4)GlcNAc(b1-6)]Man(a1-6)[Gal(b1-4)GlcNAc(b1-3)Gal(b1-4)GlcNAc(b1-2)Man(a1-3)]Man(b1-4)GlcNAc(b1-4)GlcNAc
# In short: as §1
# [15] = target: Gal(b1-4)GlcNAc(b1-3)Gal(b1-4)GlcNAc(b1-2)[Gal(b1-4)GlcNAc(b1-3)Gal(b1-4)GlcNAc(b1-6)]Man(a1-6)[Gal(b1-4)GlcNAc(b1-3)Gal(b1-4)GlcNAc(b1-2)Man(a1-3)]Man(b1-4)GlcNAc(b1-4)[Fuc(a1-6)]GlcNAc
# In short: as §1
# [16] = target: Gal(b1-4)GlcNAc(b1-3)Gal(b1-4)GlcNAc(b1-3)Gal(b1-4)GlcNAc
# In short: as §1
# [17] = target: Gal(b1-4)GlcNAc(b1-3)Gal(b1-4)GlcNAc(b1-3)Gal(b1-4)GlcNAc(b1-2)Man(a1-3)[Gal(b1-4)GlcNAc(b1-3)Gal(b1-4)GlcNAc(b1-3)Gal(b1-4)GlcNAc(b1-2)Man(a1-6)]Man(b1-4)GlcNAc(b1-4)GlcNAc
# In short: as §1
# [18] = target: Gal(b1-4)GlcNAc(b1-3)Gal(b1-4)GlcNAc(b1-3)Gal(b1-4)GlcNAc(b1-3)Gal(b1-4)GlcNAc(b1-3)Gal(b1-4)GlcNAc(b1-2)Man(a1-3)[Gal(b1-4)GlcNAc(b1-3)Gal(b1-4)GlcNAc(b1-3)Gal(b1-4)GlcNAc(b1-3)Gal(b1-4)GlcNAc(b1-3)Gal(b1-4)GlcNAc(b1-2)Man(a1-6)]Man(b1-4)GlcNAc(b1-4)[Fuc(a1-6)]GlcNAc
# In short: as §1
# [19] = target: Gal(b1-4)GlcNAc(b1-3)Gal(b1-4)GlcNAc(b1-3)GalNAc
# In short: as §1
# [20] = target: Gal(b1-4)GlcNAc(b1-3)[Fuc(a1-3)GlcNAc(b1-6)]Gal(b1-4)Glc
# In short: as §1
# Gal(b1-6)Gal = target: Gal(b1-6)Gal
# In short: as §1
# [21] = target: Gal3S(b1-4)[Fuc(a1-3)]Glc6S
# In short: as §1
# Gal6S(b1-3)GlcNAc = target: Gal6S(b1-3)GlcNAc
# In short: as §1
# GalNAc(b1-4)Gal(b1-4)Glc = target: GalNAc(b1-4)Gal(b1-4)Glc
# In short: as §1
# GalNAc(b1-4)GlcNAc = target: GalNAc(b1-4)GlcNAc
# In short: as §1
# [22] = target: GalNAc(b1-4)GlcNAc(b1-3)GalNAc(b1-4)GlcNAc
# In short: as §1
# [23] = target: GlcNAc(b1-2)Man(a1-3)[GlcNAc(b1-2)Man(a1-6)]Man(b1-4)GlcNAc(b1-4)[Fuc(a1-6)]GlcNAc
# In short: as §1
# [24] = target: GlcNAc(b1-2)[GlcNAc(b1-6)]Man(a1-6)[GlcNAc(b1-2)Man(a1-3)]Man(b1-4)GlcNAc(b1-4)[Fuc(a1-6)]GlcNAc
# In short: as §1
binder,measurement,setting,value
B1,glycan array binding signal (z-score),[1],0.467
same,glycan array binding signal (z-score),[2],3.11
same,glycan array binding signal (z-score),Fuc(a1-2)Gal(b1-4)GlcNAc,-0.508
same,glycan array binding signal (z-score),[3],2.34
same,glycan array binding signal (z-score),[4],-0.775
same,glycan array binding signal (z-score),[5],0.075
same,glycan array binding signal (z-score),[6],-0.619
same,glycan array binding signal (z-score),[7],-0.454
same,glycan array binding signal (z-score),[8],0.805
same,glycan array binding signal (z-score),[9],2.74
same,glycan array binding signal (z-score),Gal(a1-4)Gal(b1-4)Glc,0.54
same,glycan array binding signal (z-score),[10],-0.279
same,glycan array binding signal (z-score),[11],0.126
same,glycan array binding signal (z-score),[12],-0.001
same,glycan array binding signal (z-score),[13],4.93
same,glycan array binding signal (z-score),[14],2.71
same,glycan array binding signal (z-score),[15],2.65
same,glycan array binding signal (z-score),[16],0.66
same,glycan array binding signal (z-score),[17],3.36
same,glycan array binding signal (z-score),[18],1.81
same,glycan array binding signal (z-score),[19],2.4
same,glycan array binding signal (z-score),[20],-0.11
same,glycan array binding signal (z-score),Gal(b1-6)Gal,-0.241
same,glycan array binding signal (z-score),[21],0.233
same,glycan array binding signal (z-score),Gal6S(b1-3)GlcNAc,-0.805
same,glycan array binding signal (z-score),GalNAc(b1-4)Gal(b1-4)Glc,-0.674
same,glycan array binding signal (z-score),GalNAc(b1-4)GlcNAc,0.697
same,glycan array binding signal (z-score),[22],-0.443
same,glycan array binding signal (z-score),[23],6.37
same,glycan array binding signal (z-score),[24],1.14
